Reference: PubChem BioAssay (Tox21)
Results filed as inconclusive are left out. A call without a number means that no potency is given here. Active and inactive are the calls of the source. Calls follow the shape of the dose curve; as a rule, active = well fitted cell-killing curve with a large enough effect in the repeat runs; inconclusive = weak or mixed curves, or effect the other way; inactive = flat fitted curve, though single readings scatter.

Assay: cAMP Responsive Elements (CRE) small molecule antagonists, cell-based qHTS assay: qHTS cell viability counter screen (AID 2060913); also: nearly all actives have a fitted effect of over 40% in size
Settings: CRE-bla HEK293T viability, CellTiter-Glo luminescence, 5 h; series mostly up to 92.4 µM
Text: U.S. Tox21 Program National Center for Advancing Translational Sciences [NCATS] Division of Preclinical Innovation [DPI] U.S. Environmental Protection Agency [EPA] National Institutes of Environmental Health Sciences [NIEHS] National Toxicology Program [NTP] U.S. Food and Drug Administration [FDA] Tox21 Assay Overview: CREB (cyclic-AMP Responsive Element Binding Protein) is a cellular transcription factor. It binds to certain DNA sequences called cAMP Responsive Elements (CRE) and regulates the transcription of the genes. […] This cell line can be used to find agonists/antagonists of the cyclic AMP signaling pathway. The activation of the report gene under culture conditions can be detected by fluorescence intensity. This cell line has been used to screen the Tox21 10K compound library to identify agonists that induce oxidative stress. The cytotoxicity of the Tox21 compound library against the CRE-bla cell line was tested in parallel by measuring the cell viability using CellTiter-Glo assay (Promega, Madison, WI) in the same wells.
Tox21 Assay Protocol Summary: CRE-bla Hek 293T cells were suspended in assay medium (DMEM containing 10% dialyzed FBS, 0.1 mM NEAA, 1 mM sodium pyruvate and 25 mM HEPES) and dispensed at 2,000 cells/4 uL /well into 1536-well black wall/clear bottom plates using a Multidrop Combi (ThermoFisher Scientific, Waltham, MA) dispenser. After the assay plates were incubated at 37 C/5% CO2 for 18 hrs, 23 nL of compounds dissolved in DMSO, positive controls or DMSO only was transferred to the assay plate by a pintool workstation (Kalypsys, San Diego, CA), followed by addition of 1 uL of 1.25uM NKH477 (0.25 uM as final concentration) in assay medium using a Flying Reagent Dispenser (Aurora Discovery, San Diego, CA). The plates were incubated at 37 C and 5% CO2 for 3 hrs. Then 1 uL of LiveBLAzer B/G FRET substrate (Invitrogen, Carlsbad, CA) was added to each well using Bioraptr Flying Reagent Dispenser (FRD, Aurora Discovery, San Diego, CA). The plates were incubated at room temperature for 2 h, then fluorescence intensities were measured using an Envision plate reader (PerkinElmer, Shelton, CT) at Excitation 405nm, Emission 460nm and 530nm. The % activity was determined from the ratio of 460nm/530nm. For cell viability readout that measures cytotoxicity, 4 uL /well of CellTiter-Glo reagent was added into the assay plates using Bioraptr FRD. After 30 min incubation at room temperature, the luminescence intensity in the assay plates was measured using a ViewLux (PerkinElmer, Shelton, CT) plate reader.

Compound	Potency	viability change, negative = cytotoxic
COC(=O)N/N=C/c1c[n+]([O-])c2ccccc2[n+]1[O-]	inactive	
NCCc1ccn[nH]1	inactive	
Nc1ccc2c(S(=O)(=O)O)cccc2c1S(=O)(=O)O	inactive	
Cc1cc(CC(=O)O)c(C)n1-c1ccc(Cl)cc1	inactive	
C=Cc1c(C)c2cc3[nH]c(cc4nc(cc5nc(cc1[nH]2)C(C)=C5CCC(=O)O)C(CCC(=O)O)=C4C)c(C)c3C=C	inactive	
COC(C)(C)OC	inactive	
OCc1ccc(Cl)cc1Cl	inactive	
CO[Si](CCCn1c(=O)n(CCC[Si](OC)(OC)OC)c(=O)n(CCC[Si](OC)(OC)OC)c1=O)(OC)OC	inactive	
COc1ccccc1OCC(O)CN1CCN(CC(=O)Nc2c(C)cccc2C)CC1 (stereo not given)	inactive	
C=CC(=O)N1CCOCC1	inactive	
NCCCCCC(=O)O	inactive	
CC1=CC(=O)NS(=O)(=O)O1	inactive	
CCc1ncc(C)[nH]1	inactive	
CCCc1ccccc1	inactive	
CC/C(C)=N\O[Si](C)(O/N=C(\C)CC)O/N=C(\C)CC	inactive	
CC(C)N=C=NC(C)C	inactive	
CC(C)(CCC(=O)O)C(=O)O	inactive	
CCN1C(=O)c2ccccc2C1Nc1ccc(OCCN2CCCCC2)cc1 (stereo not given)	inactive	
CC[N+](C)(C)c1cccc(O)c1	inactive	
CCO/C=C1\N=C(c2ccccc2)OC1=O	inactive	

Compound	Potency	viability change, negative = cytotoxic
O=C1C(N(CO)C(=O)NCO)N(CO)C(=O)N1CO (stereo not given)	inactive	
CCOC(=O)C(F)(F)F	inactive	
CCCCCO	inactive	
CN1[C@@H]2CC[C@H]1CC(NC(=O)n1c(=O)[nH]c3ccccc31)C2 (stereo not given in full)	inactive	
O=C1OC(=O)c2ccccc21	inactive	
CCCC(=O)O[C@]1(C(=O)CC)CC[C@H]2[C@@H]3CCC4=CC(=O)CC[C@]4(C)[C@H]3[C@@H](O)C[C@@]21C	inactive	
C[N+](C)(C)CCOC(=O)CCC(=O)OCC[N+](C)(C)C	inactive	
C/C=C/C(=O)OCC(C)C	inactive	
CO[Si](CCCOCC1CO1)(OC)OC (stereo not given)	inactive	
Nc1cc([N+](=O)[O-])cc(Cl)c1O	inactive	
O=C(O)CN1C(=O)c2cccc3cccc(c23)C1=O	inactive	
c1cnc(N2CCN(Cc3ccc4c(c3)OCO4)CC2)nc1	inactive	
C=CC[N+](C)(C)CC=C	inactive	
CCCCNCCCC	inactive	
CC1COC(=O)O1 (stereo not given)	inactive	
COc1ccc2cc1Oc1cc3c(cc1OC)CC[N+](C)(C)[C@H]3Cc1ccc(cc1)Oc1c(OC)c(OC)cc3c1[C@@H](C2)[N+](C)(C)CC3	inactive	
CCCCNC1CC(C)(C)NC(C)(C)C1	inactive	
BrC/C=C/CBr		15.6% [at 18.9 µM] (inactive)
CC1=CCC2C(C1)C2(C)C (stereo not given)	inactive	
O=[N+]([O-])c1cccc(S(=O)(=O)NCCNS(=O)(=O)c2cccc([N+](=O)[O-])c2)c1	inactive	
